Only some compounds are listed: those with a hit (about 2.2% of all), similar ones and a draw of the others.
PvdQ acylase: P. aeruginosa PvdQ acylase inhibitors, primary screen, biochemical, fluorescence, plate reader and imaging, single point. PvdQ acylase [Pseudomonas aeruginosa LESB58]. purified PvdQ acylase. inhibition, % at 10 µM. 0.063% of 340,000 active. AID 488965, 2010; in the data active = inhibition above about 30%, passing the limit was not always enough;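 also: 0% = vehicle neutral wells and 100% = reference inhibitor wells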
PHOSPHO1 block: PubChem AID 1565; 1.1% of 290,000 active; inhibition, % at 13.3 µM; recombinant PHOSPHO1, absorbance phosphatase assay; in the data active = inhibition above about 60%
JMJD2C inh: inhibitors of GASC-1 histone demethylase, primary screen, biochemical, fluorescence, DELFIA europium | AID 2099, 2009 | Lysine-specific demethylase 4C (Homo sapiens), Q9H3R0 | GST-JMJD2C(1-420) H3K9me3 demethylation | 0.069% of 330,000 active | inhibition, % at 2.35 µM;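 active = more than half of a compound's replicate wells show inhibition beyond 50%, single wells judged on their own value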;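 also: signal counts dimethyl H3K9 product captured on neutravidin plate; 0% = median of DMSO wells and 100% = 0.3 times that DMSO median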
pCIP destab: p/CIP-EGFP fusion destabilizers, primary screen, fluorescence, F442A cells; 16 h; decrease of EGFP signal, % at 10 µM; 0.01% of 290,000 active; AID 1984, 2009;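 active = EGFP signal decrease of at least 30% at 10 µM or well 3 SD below plate mean, unless failing retest; inactive = the rest, including hits failing retest or dose response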
Target sequence (Q05BA5 1-1403): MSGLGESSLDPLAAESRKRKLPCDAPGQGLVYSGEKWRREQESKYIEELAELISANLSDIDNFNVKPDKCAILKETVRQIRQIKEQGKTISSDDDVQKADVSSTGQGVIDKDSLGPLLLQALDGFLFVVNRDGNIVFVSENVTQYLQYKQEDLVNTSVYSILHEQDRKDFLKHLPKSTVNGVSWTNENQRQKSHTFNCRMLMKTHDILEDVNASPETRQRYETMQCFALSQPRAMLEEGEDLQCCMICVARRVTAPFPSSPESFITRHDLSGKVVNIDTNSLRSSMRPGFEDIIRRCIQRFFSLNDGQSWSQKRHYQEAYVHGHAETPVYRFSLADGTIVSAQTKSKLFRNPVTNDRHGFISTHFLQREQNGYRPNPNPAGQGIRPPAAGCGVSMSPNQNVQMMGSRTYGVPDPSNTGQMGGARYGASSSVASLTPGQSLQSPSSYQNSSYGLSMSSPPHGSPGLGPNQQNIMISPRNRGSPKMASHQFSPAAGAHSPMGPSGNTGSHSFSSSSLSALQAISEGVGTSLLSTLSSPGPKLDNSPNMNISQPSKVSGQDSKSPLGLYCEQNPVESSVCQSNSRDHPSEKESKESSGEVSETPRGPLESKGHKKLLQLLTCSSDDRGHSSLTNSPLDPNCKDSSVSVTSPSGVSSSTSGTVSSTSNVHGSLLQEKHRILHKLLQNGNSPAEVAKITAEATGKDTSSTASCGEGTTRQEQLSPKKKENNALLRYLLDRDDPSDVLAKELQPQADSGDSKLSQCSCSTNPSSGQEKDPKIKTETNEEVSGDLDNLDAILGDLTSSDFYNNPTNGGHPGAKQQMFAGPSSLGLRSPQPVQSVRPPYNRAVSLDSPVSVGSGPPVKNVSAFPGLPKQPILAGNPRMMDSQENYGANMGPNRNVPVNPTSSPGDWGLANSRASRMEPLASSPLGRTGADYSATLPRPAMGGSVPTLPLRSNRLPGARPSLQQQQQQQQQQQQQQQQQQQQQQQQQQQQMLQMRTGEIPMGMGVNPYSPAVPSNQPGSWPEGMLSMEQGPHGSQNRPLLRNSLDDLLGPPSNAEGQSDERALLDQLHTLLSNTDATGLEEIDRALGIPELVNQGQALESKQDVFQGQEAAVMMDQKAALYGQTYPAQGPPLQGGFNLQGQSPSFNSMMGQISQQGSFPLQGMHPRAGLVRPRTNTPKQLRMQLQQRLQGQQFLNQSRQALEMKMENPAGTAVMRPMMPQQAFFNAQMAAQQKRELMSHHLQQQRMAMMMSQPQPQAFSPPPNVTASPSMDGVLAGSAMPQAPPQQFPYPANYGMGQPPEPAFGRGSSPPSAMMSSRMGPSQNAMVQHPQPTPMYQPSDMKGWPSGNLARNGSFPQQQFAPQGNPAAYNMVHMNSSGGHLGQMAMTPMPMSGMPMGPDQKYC
Mot1-301 SUMO: yeast Mot1-301 growth rescue at high temperature, primary screen, SUMOylation pathway inhibitor project, S. cerevisiae, ATP luminescence, 38.5C; growth rescue, % at 18.8 µM; AID 2716, 2010; S. cerevisiae Mot1-301 growth rescue; percent above DMSO median, 100 means doubled; 1% of 320,000 active;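 active = every valid replicate shows activation above 250% relative to neutral control wells; inactive = the rest, any valid replicate at or below 250%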;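 also: OY570 slx delta 5 strain wells were the positive control but not used for scaling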
HDAC3 inhib: HDAC3 deacetylase inhibitors, primary screen, biochemical, fluorescence, cell-free homogeneous; Histone deacetylase 3 (Homo sapiens), O15379; recombinant HDAC3, fluorogenic peptide/trypsin coupled; inhibition, % at 8.3 µM; 0.15% of 320,000 active; AID 2718, 2010; in the data active = inhibition above about 26%, passing the limit was not always enough
Mot1 SUMO dose: growth restoration of Mot1-301 yeast on galactose, dose response, SUMO pathway inhibitor project, whole organism, S. cerevisiae, ATP luminescence, cherry-picked samples; 2,300 tested, under 10 active; shares compounds with Mot1-301 SUMO; S. cerevisiae Mot1-301 galactose growth, 24 h; -100 = growth of slx-deleted rescue strain; growth activity, percent, % at 42 µM;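 active = Signal drops as the depositor expects, and the fitted half-maximal dose is no more than ten times the top valid tested dose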;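 also: more negative values mean stronger growth rescue toward the control strain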
Numbers without * were called inactive; ? = inconclusive; · = not tested or not shown; + = active, no number; [ ] = dose if it differs, or a comment.

SMILES	PvdQ acylase	PHOSPHO1 block	JMJD2C inh	pCIP destab	Mot1-301 SUMO	HDAC3 inhib	Mot1 SUMO dose
CN1CC2(C)OC(=O)C(Cl)=C2CC1c1ccccc1 (stereo not drawn)	5	7	-2	5	431*	-1	-1
O=C(NCc1ccccn1)C1CC(c2ccc(Cl)c(Cl)c2)=NO1 (stereo not drawn)	13	50	13	-20	+	6	0
O=C(Nc1ncccn1)c1ccc(C(F)(F)F)cc1	6	-10	2	-4	438*	6	-1
O=C1CC(=O)C(n2cncn2)C(c2ccc(Cl)cc2Cl)C1 (stereo not drawn)	-9	11	-2	4	+	7	0
COc1ccc(N=c2oc3cc(O)ccc3cc2C(=O)NCC2CCCO2)cc1 (stereo not drawn)	-17	14	-27	-2	4	-31	·
CC(C)(C)NC(=O)C(c1cccs1)N(Cc1cccs1)C(=O)c1ccc(CN2CCOCC2)o1 (stereo not drawn)	-19	-8	7	0	+	19	0
Cc1sc(NC(=O)c2ccco2)c(C(c2ccc(F)cc2)N2CCN(C)CC2)c1C (stereo not drawn)	2	40	-7	7	405*	7	-1
Cc1c(C(=O)N2CCN(CCc3ccccc3)CC2)oc2ccccc12	-15	-27	-3	-1	707*	6	-1
COc1ccccc1C(=O)N(NC(=O)Oc1ccccc1)C(C)(C)C	19	9	6	-11	549*	1	0
CCCC1Cc2c(sc3ncnc(N)c23)CO1 (stereo not drawn)	-20	29	-12	-11	420*	-16	-1
Cc1ccc(S(=O)(=O)N2CC(O)CC2C(=O)OCC(=O)c2ccccc2Cl)cc1C (stereo not drawn)	-12	9	8	10	2	·	·
Cc1cc(C)cc(-n2ncc3c2CCCC3NC(=O)CCN2CCCC2=O)c1 (stereo not drawn)	-10	38	-2	10	-3	-1	·
O=C(Nc1ccccc1)c1cccc(N2C(=O)CCC2=O)c1	2	-11	0	-8	-2	0	·
O=C(NC12CC3CC(CC(C3)C1)C2)c1ccc([N+](=O)[O-])o1	6	45	5	-5	-15	0	·
CCn1c(SCC(=O)NC2CCCCC2)nnc1C(C)NC(=O)c1ccccc1F (stereo not drawn)	1	37	-3	-10	+	1	1
COc1ccc(-c2nnc(SCC(=O)NCc3ccco3)o2)cc1	-10	-42	1	-6	-2	·	·
CC(C)OP(=O)(c1ccc(N(C)C)cc1)C(O)c1ccc(N(C)C)cc1 (stereo not drawn)	10	·	0	-3	-15	3	·
CCOc1ccc(CCNC(=O)CCNS(=O)(=O)c2ccc3c(c2)CCN3C(C)=O)cc1OCC	-13	45	-13	-4	52	?	·
O=C(Cc1ccc(F)cc1)Nc1nc(-c2ccc(F)cc2)cs1	-8	20	5	-24	+	0	-1
O=C(Oc1ccc(OC(=O)C2CCC2)cc1)C1CCC1	0	-9	8	-12	34	-3	·
O=C1CC2(CCN(S(=O)(=O)c3ccccc3F)CC2)Oc2ccccc21	-9	·	13	·	-4	-18	·
CN(c1ccccc1)S(=O)(=O)c1ccc(C(=O)NCC2CCCO2)cc1 (stereo not drawn)	-10	-21	-3	-4	451*	4	0[21 µM]
Cc1ccc(C)c(NC(=O)Cn2c([N+](=O)[O-])cnc2C)c1	-9	20	8	-5	-24	-3	·
CC(Oc1ccc2c3c(c(=O)oc2c1)CCCC3)C(=O)NC1CC(C)(C)NC(C)(C)C1 (stereo not drawn)	-2	47	7	3	9	-23	·
COc1cc(C(=O)N/N=C/c2ccccn2)cc(OC)c1OC	-10	40	-4	-8	935*	1	0
